# From PubChem BioAssay AID1508602 (The Scripps Research Institute Molecular Screening Center, 2020)
# Several values for one entry are separate records, joined by “and”; a condition that tells them apart may be missing. Equal values may be shown once. The campaign covered roughly 650,000 compounds. About 6,800 (1%) were called active. Cut-off read from the data, not from the text of the source: active = activation above about 4.9%; inactive = the rest. Only a selection was taken, and actives are over-represented in it overall. Where a structure was tested more than once in an assay, its records may differ in their call.
# Biological target: G-protein coupled receptor 151 (Homo sapiens) (UniProt Q8TDV0)
# Assay: activates the human receptor GPR151, primary screen, cell-based, PathHunter beta-arrestin, luminescence (AID 1508602);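 note: 0% = median of compound wells and 100% = cells with positive control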
# Conditions: PathHunter beta-arrestin GPR151 cells, at 11.2 µM, stronger effect = higher value
# Sequence of G-protein coupled receptor 151 (Homo sapiens) (Q8TDV0 whole entry, looked up): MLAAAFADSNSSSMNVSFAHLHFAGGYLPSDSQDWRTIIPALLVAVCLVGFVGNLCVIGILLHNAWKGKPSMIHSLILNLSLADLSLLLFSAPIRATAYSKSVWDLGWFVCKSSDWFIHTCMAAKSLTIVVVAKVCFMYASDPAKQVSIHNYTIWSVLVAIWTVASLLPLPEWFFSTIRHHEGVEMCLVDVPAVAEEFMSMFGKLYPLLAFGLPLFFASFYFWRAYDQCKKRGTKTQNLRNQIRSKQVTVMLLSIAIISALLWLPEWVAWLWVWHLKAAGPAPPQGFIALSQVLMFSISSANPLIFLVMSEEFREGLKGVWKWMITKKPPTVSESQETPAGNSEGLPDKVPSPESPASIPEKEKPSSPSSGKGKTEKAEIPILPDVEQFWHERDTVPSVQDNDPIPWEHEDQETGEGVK
row,Compound,activation
1,COc1ccc([N+](=O)[O-])cc1/C=C1\C(=O)NC(=O)N(c2ccc(Br)cc2)C1=O,2.28% (inactive)
2,O=C(NCc1nnc(SCC(=O)N2N=C(c3cccs3)CC2c2ccc(F)cc2)n1Cc1ccccc1)c1cccc(F)c1 (stereo unspecified),5.02% (active)
3,O=C(c1cn[nH]c1-c1ccc([N+](=O)[O-])cc1)N1CCOCC1,-0.121% (inactive)
4,O=C(C1CCN(S(=O)(=O)Cc2ccccc2)CC1)N1CCCc2ccccc21,8.15% (active)
5,CCCCc1ccc(NC(=O)CSc2nnc(C)s2)cc1,0.0157% (inactive)
6,COc1cccc(CNC(=O)CCC(=O)N2CC(C)Oc3ccc(C)cc32)c1 (stereo unspecified),0.215% (inactive)
7,O=S(=O)(c1ccc(F)cc1)N1CCN(Cc2ccccc2F)CC1,0.53% (inactive)
8,O=C(N/N=C/c1cccc(Cl)c1Cl)c1cccs1,10.6% (active)
9,CCCCCC(=O)N/N=C(/C)c1ccc(O)cc1O,7.91% (active)
10,COC(=O)CN(C)C(=O)CC1C(=O)NCCN1Cc1ccc(OC)c(OC)c1 (stereo unspecified),-0.568% (inactive)
11,O=C(c1ccc(CNS(=O)(=O)c2ccc(Cl)cc2)cc1)N1CCCC1,6.5% (active)
12,Cc1cccc(C(=O)OCC(=O)NC(=O)NCc2ccccc2)c1C,0.774% (inactive)
13,CCOC(=O)c1ccc(NC(=O)c2nn(Cc3ccccc3)c(=O)c3ccccc23)cc1,-0.0773% (inactive)
14,Cc1sc(NC(=O)CN(C(=O)c2cccc(F)c2)C2CCCC2)c(C(N)=O)c1C,0.439% (inactive)
15,O=C(NCc1ccsc1)c1ccc(-n2cccc2)cc1,6.14% (active)
16,Fc1ccc(Nc2nc3ccccc3n3cnnc23)cc1,-0.0284% (inactive)
17,COc1cc(OC)cc(C(=O)Nc2ccc3c4c(cccc24)CC3)c1,16.6% (active)
18,CCCSc1[nH]c(=O)c(C(=O)O)cc1C#N,-0.367% (inactive)
19,CC(C)COC(=O)c1ccc(NC(=O)C2C3C=CC(C3)C2C(=O)O)cc1 (stereo unspecified),6.08% (active)
20,CSC1=C(C#N)C(c2ccc(Cl)cc2Cl)CC(=O)N1 (stereo unspecified),-1.96% (inactive)
21,Cc1nn(-c2ccccc2)c2c1C(c1ccc(-c3ccccc3)cc1)C(C#N)=C(N)O2 (stereo unspecified),-3.52% (inactive)
22,COc1ccc2ccccc2c1CN1CCc2nnc(C(C)NC(=O)C(C)C)n2CC1 (stereo unspecified),1.9% (inactive)
23,N#Cc1cccc(S(=O)(=O)Nc2cccc(Br)c2)c1,0.99% (inactive)

row,Compound,activation
1,COc1ccc(-n2c(SCC(=O)c3ccccc3)nc3sc4c(c3c2=O)CCCC4)cc1,-0.298% (inactive)
2,COc1ccc(-c2cc(C(=O)Nc3cc(Cl)ccc3O)no2)cc1OC,0.999% (inactive)
3,CC1CCCC(NC(=O)CSc2cc(=O)n(C)c3ccc(Cl)cc23)C1C (stereo unspecified),1.18% (inactive)
4,Cc1ccccc1CC1(CO)CCCN(C(=O)CN(C)Cc2ccncc2)C1 (stereo unspecified),0.125% (inactive)
5,COC(Cn1c(=S)[nH]c2cc3ccccc3cc2c1=O)OC,0.597% (inactive)
6,CC(C)n1c(=O)[nH]c2c(C(N)=O)nc(-c3ccc(-c4ccccc4)cc3)nc21,5.61% (active)
7,COC(=O)CN1C(=O)c2cccnc2Oc2ccc(C)cc21,-1.68% (inactive)
8,CCOc1ccc(/C=C2N=C(/C=C/c3cccc(Cl)c3Cl)OC\2=O)cc1,6.64% (active)
9,COc1ccccc1C1C(C#N)=C(N)Oc2n[nH]c(-c3ccc4ccccc4c3)c21 (stereo unspecified),-0.23% (inactive)
10,COc1ccc(C(=O)NCC(=O)O)cc1[N+](=O)[O-],-1.88% (inactive)
11,COc1ccccc1Cc1nc(-c2ccc(OC)c(OC)c2)no1,1.66% (inactive)
12,Cc1cc(N2CCOCC2)ccc1/C=C1\C(=O)NC(=S)N(c2ccccc2)C1=O,0.368% (inactive)
13,Cc1ccc2c(CNCc3ccccc3Cl)c(C(=O)O)n(Cc3ccccc3)c2c1,2.57% (inactive)
14,CCCCOc1ccc(S(=O)(=O)NC2CCCCC2)cc1,-1.26% (inactive)
15,COc1cccc(-c2ocnc2C(=O)Nc2ccc3nc(-c4cccnc4)oc3c2)c1,7.47% (active)
16,O=C(COc1ccc(Cl)cc1Cl)NCc1nc(-c2ccccc2)no1,-1.12% (inactive)
17,c1ccc(-c2ccc(OCCCNCCN3CCOCC3)cc2)cc1,7.78% (active)
18,COc1ccc(N2C(=O)CSC2c2ccccc2F)cc1Cl (stereo unspecified),-0.327% (inactive)
19,COc1cc2nc(-c3ccc4c(c3)C(=O)N(CCC(C)C)C4=O)oc(=O)c2cc1OC,5.83% (active)
20,OCCC1CN(Cc2cccc(F)c2)CCN1C1CCCC1 (stereo unspecified),1% (inactive)
21,O=C(Cn1c(=O)n(Cc2ccc(F)cc2)c(=O)c2cccnc21)Nc1ccccc1F,0.571% (inactive)
22,Cc1cc(Br)ccc1OCC(=O)N1CCN(C=O)CC1,-1.7% (inactive)
23,CC(C)(C)CN1CCC(Oc2cccc(C(=O)NCC3CC(=O)N(C4CC4)C3)c2)CC1 (stereo unspecified),-0.301% (inactive)

row,Compound,activation
1,COc1ccc(/C=N/N2CCN(c3ccccn3)CC2)cc1,0.849% (inactive)
2,CCOC(=O)c1ccc(-n2c(C)c(C)n3c4c(=O)n(CC)c(=O)n(C)c4nc23)cc1,1.57% (inactive)
3,CC1CCC(NS(=O)(=O)c2ccc3c(c2)oc(=O)n3C)CC1 (stereo unspecified),0.208% (inactive)
4,COc1cn2c(cc1=O)C(=O)N(CCNC(=O)c1cccc(F)c1)CC2,0.552% (inactive)
5,CC(C)(C)C1CCC(=NNC(=O)C(=O)NCCc2ccccc2)CC1 (stereo unspecified),6.69% (active)
6,CCOc1ccc(NC(=O)/C(C#N)=C\c2ccc(OC)cc2)cc1,-0.986% (inactive)
7,COc1ccc(/C=C(\C#N)C(=O)Nc2cccc(S(=O)(=O)N3CCCCC3)c2)cc1,6.12% (active)
8,COc1ccc(C(=O)NCCc2ccc(F)cc2)cc1[N+](=O)[O-],0.474% (inactive)
9,NC(=O)c1c(NC(=O)CN(C(=O)c2ccco2)C2CCCC2)sc2c1CCCC2,3.42% (inactive)
10,C(=N\c1nnc2nc[nH]n12)/c1ccco1,-0.745% (inactive)
11,Cc1[nH][nH]c(=O)c1C(c1ccc(-c2ccc(F)cc2[N+](=O)[O-])o1)c1c(C)[nH][nH]c1=O,6.05% (active)
12,Cc1ccccc1-n1c(C)cn2c3c(=O)n(CC(N)=O)c(=O)n(C)c3nc12,0.26% (inactive)
13,COc1ccc(S(=O)(=O)n2nc(-c3cc(OC)cc(OC)c3)cc2N)cc1,-1.02% (inactive)
14,S=C(NCc1ccccc1)NCc1nc2ccccc2[nH]1,1.09% (inactive)
15,CC1=C(C(=O)Nc2nc3ccc(Br)cc3s2)C(c2ccccc2C)C2=C(CC(C)(C)CC2=O)N1 (stereo unspecified),1.38% (inactive)
16,CCCC(C)NS(=O)(=O)c1ccc(OCC(=O)OC)cc1 (stereo unspecified),0.348% (inactive)
17,O=C(/C=C/c1ccccc1)c1ccc(O[C@@H]2O[C@H](CO)[C@@H](O)[C@H](O)[C@H]2O)cc1O,0.684% (inactive)
18,Cn1ncc2c(Nc3cccc4ccccc34)ncnc21,2.47% (inactive)
19,C=CSC1=C(C#N)C(c2cccc3ccccc23)CC(=O)N1 (stereo unspecified),0.0614% (inactive)
20,NC(=O)c1nc(-c2cccc(Cl)c2)nc2c1[nH]c(=O)n2-c1ccccc1,-0.457% (inactive)
21,CCc1nn(CCCN2CCN(c3cccc(Cl)c3)CC2)c(=O)n1CCOc1ccccc1,5.41% (active) and -0.0264% (inactive) and -0.848% (inactive)
22,Nc1cccc(N=Cc2c(O)[nH]c(=S)[nH]c2=O)c1,-0.879% (inactive)
23,COCCNC(=O)c1cn(C[C@H]2CCCN(C(=O)c3conc3C)C2)nn1,1.06% (inactive)

row,Compound,activation
1,COc1cccc(CNC(=O)Cn2c(=O)oc3ccccc32)c1,-1.36% (inactive)
2,COc1ccccc1C(=O)N1CCNC(=O)C1CC(=O)Nc1ccc(Cl)cc1 (stereo unspecified),-1.89% (inactive)
3,O=C(NNS(=O)(=O)c1ccc([N+](=O)[O-])cc1)Nc1cccc(C(F)(F)F)c1,0.535% (inactive)
4,CCOC(=O)c1ccc(CNC(=O)c2cc(CCc3ccccc3)no2)o1,0.0388% (inactive)
5,O=C1CC(N2CCN(Cc3ccccc3)CC2)C(=O)N1c1ccccc1F (stereo unspecified),-0.408% (inactive)
6,CC(=O)Cn1c(=O)c2c(nc3n2CCCN3c2ccc(Br)cc2)n(C)c1=O,5.99% (active)
7,O=C1N[C@@H](COCc2ccccc2)C(=O)N2C[C@@H](NCc3ccsc3)C[C@@H]12,1.22% (inactive)
8,c1ccc(N2CCN(c3ccccn3)CC2)nc1,-0.177% (inactive)
9,COc1ccc(/C=C2\C(=O)NC(=O)N(c3ccc([N+](=O)[O-])cc3)C2=O)cc1OC,-0.83% (inactive)
10,O=C(Cc1cccs1)NCCS(=O)(=O)N1CCN(CCc2ccccc2)CC1,0.729% (inactive)
11,OCC1(Cc2ccccc2C(F)(F)F)CCN(Cc2ccncc2)CC1,-0.707% (inactive)
12,Cc1nc(CNCc2ccc(OCC(O)CN(C)Cc3ccccc3)cc2)n[nH]1 (stereo unspecified),0.224% (inactive)
13,C=CCn1c2ccccc2c2nnc(SC(CC)C(=O)Nc3nc(C)c(C(=O)OCC)s3)nc21 (stereo unspecified),-0.843% (inactive)
14,COc1ccc(OC)c(NC(=S)Nc2ccccn2)c1,9.49% (active)
15,Nc1nnc(SCC(=O)OCC(=O)NCc2ccccc2)s1,-1.05% (inactive)
16,CC(=O)COC(=O)CNC(=O)c1ccc(Cl)cc1,-1.71% (inactive)
17,Cc1ccc(C)c(NC(=O)CN(C)S(=O)(=O)c2ccc3nc(-c4ccccc4)[nH]c3c2)c1,-2.02% (inactive)
18,COc1ccc(NC(=O)CCN2CCN(C=O)CC2)cc1,-1.28% (inactive)
19,COc1ccc(NC(=O)c2ccc(F)c3ccccc23)cc1,0.361% (inactive)
20,CCOc1ccc(C(=O)Nc2ccc3c4c(cccc24)CC3)cc1,0.563% (inactive)
21,CCOc1ccc(N2C(=O)C3C4C=CC(C5CC45)C3C2=O)cc1 (stereo unspecified),-1.25% (inactive)
22,Cn1c(SCCN2CCCCC2)nnc1C1CCN(C/C=C/c2ccco2)CC1,1.24% (inactive)
